The record followed here is PubChem BioAssay (NCATS).

Values joined by “and” are separate entries in the source; they are usually repeats but may differ in a detail not shown here. Equal entries are not always repeated. Results filed as inconclusive are left out. Active and inactive are the calls of the source. Calls come from the whole dose curve.

The nature of experiment [1]: Primary qHTS for Huh7 cytotoxicity: counterscreen for inhibitors of MERS-S pseudotyped particle cell entry (AID 1479147). The conditions noted are these: outcome: dose series up to 57.1 µM unless noted. In general terms: In qHTS, concentration-response curves come from the screen itself.
Experiment [2] in a line: Primary qHTS for inhibitors of MERS-S pseudo-typed particle cell entry (AID 1479149). For activity change, negative = inhibition: % is set by controls: 0 for no effect and ±100 for the full control effect. Note: nearly all actives have a fitted effect of over 60% in size. Note: potency is the fitted concentration of half-maximal effect. The conditions noted are these: outcome: dose series up to 57.1 µM unless noted.
A short description of experiment [3]: Primary qHTS for Vero E6 cytotoxicity: counterscreen for inhibitors of SARS-S pseudo-typed particle cell entry (AID 1479150). Note: potency is the fitted concentration of half-maximal effect. The conditions noted are these: outcome: dose series up to 57.1 µM unless noted.
A short description of experiment [4]: Primary qHTS to identify inhibitors of SARS-CoV-2 cell entry (AID 1645846). Note: nearly all actives have a fitted effect of over 45% in size. Note: potency is the fitted concentration of half-maximal effect. The conditions noted are these: SARS-CoV-2 pseudovirus cell entry assay, luminescence; activity change, negative = inhibition: at 57.1 µM (top of the series) unless noted. Put shortly: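 HEK293 cells stably expressing human ACE2, pre-treated 1 h with compound, then infected with MLV particles pseudotyped with Wuhan-Hu-1 spike (C-terminal 19-aa truncation). Luciferase luminescence after 48 h at 37 °C, normalised to spike PP and bald PP.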

The nature of experiment [5]: Confirmatory qHTS for VERO E6 Cytotoxicity Assay: Counterscreen for SARS-CoV-2 CPE Assay (AID 1508605). Note: nearly all actives have a fitted effect of over 60% in size. Note: potency is the fitted concentration of half-maximal effect.
Experiment [6] is described as follows: Cytotoxicity counterscreen for inhibitors of SARS-CoV-2 cell entry (AID 1645845). Note: nearly all actives have a fitted effect of over 50% in size. Note: potency is the fitted concentration of half-maximal effect. To be noted: outcome: dose series up to 57.1 µM unless noted. Put shortly:
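ATP-content luminescence (ATPLite 1step, 15 min RT) read after 48 h compound exposure of Expi293F cells stably expressing human ACE2; normalized to cells-only wells and media-only wells.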
(In general: Counterscreens check selectivity or assay interference.)

Experiment [7] can be described thus: Confirmatory qHTS to identify inhibitors of SARS-CoV-2 cell entry (AID 1645844). Note: potency is the fitted concentration of half-maximal effect; nearly all actives have a fitted effect of over 45% in size. The method, boiled down: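 Luminescence entry read-out after 48 h: spike-pseudotyped MLV particles (Wuhan-Hu-1, 19-aa C-terminal truncation) added to compound-pretreated (1 h) HEK293-ACE2 cells; Data were normalised to bald PP and spike PP wells.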
Experiment [8] in a line: VSVG counterscreen qHTS to identify inhibitors of SARS-CoV-2 cell entry (AID 1645847). Note: % is set by controls: 0 for no effect and ±100 for the full control effect; nearly all actives have a fitted effect of over 65% in size. Put shortly: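 HEK293-ACE2 cells (Expi293F, human ACE2) pretreated 1 h with compound, then infected with MLV-based VSV-G pseudotyped particles for 48 h at 37 C; luciferase luminescence normalized to VSV-G PP and bald PP wells.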

As to `CN1CC(O)c2cc(N=NC(=N)N)c(O)cc21` (stereo not given), the Potency result in experiment [1], in experiment [2] and in experiment [3] was “inactive” each time. Besides, the activity change, negative = inhibition in experiment [4] was -23.2%.

Turning to `N=C(N)c1ccc(OCCCOc2ccc(C(=N)N)cc2Br)c(Br)c1`, the Potency entry in experiment [1] and in experiment [3] was “inactive” each time.

Regarding `CC(CN(C)C)CN1c2ccccc2Sc2ccc(C(F)(F)F)cc21` (stereo not given), the Potency entry in experiment [5] is “inactive”.

Regarding `CC(C)C[C@H]1C(=O)O[C@H](Cc2ccc(N3CCOCC3)cc2)C(=O)N(C)[C@@H](CC(C)C)C(=O)O[C@H](C)C(=O)N(C)[C@@H](CC(C)C)C(=O)O[C@H](Cc2ccc(N3CCOCC3)cc2)C(=O)N(C)[C@@H](CC(C)C)C(=O)O[C@H](C)C(=O)N1C`, the Potency entry in experiment [5] was “inactive”.

On to `CCC(C)CNCC(=O)N1CCC2SC=CC2C1COc1cccc(C)c1` (stereo not given), for which the Potency entry in experiment [5] was “inactive”.

As for `CC(C)c1cccc2c(-c3ccccc3)cc(-c3ccc(-c4ccc(C(=O)O)cc4)[nH]3)nc12`, the Potency result in experiment [5] was “inactive”.

Take `C[C@H](Oc1cc(-c2cnn(C3CCNCC3)c2)cnc1N)c1c(Cl)ccc(F)c1Cl`: the values for the Potency in experiment [2] and in experiment [4] were 12.6 µM (active) and 11.2 µM (active), respectively. Besides, the Potency entry in experiment [3] and in experiment [6] was “inactive” each time.

Consider `C[C@@H]1CN(CC(=O)N2CC(C)(C)c3ncc(Cc4ccc(F)cc4)cc32)[C@@H](CN2CCOC[C@H]2C)CN1`, for which the Potency result in experiment [5] is “inactive”.

Consider `COc1ccc2sc(NC(c3ccc(OC(F)F)cc3)c3ccc4cccnc4c3O)nc2c1` (stereo not given), for which, in experiment [5], the Potency was 0.708 µM (active).

As for `C=C1C(=O)O[C@H]2C3=C(C)CCC[C@]3(C)C(=O)C[C@@H]12`, the Potency in experiment [5] was 10 µM (active).

`Cc1cc(/C=C/c2ccc3cc(N(C)C)ccc3[n+]2C)c(C)n1-c1ccccc1`: the figures for the Potency in experiment [2] and in experiment [4] were 5.01 µM (active) and 1.78 µM (active), respectively.

As for `Clc1ccc(CCCOCCCN2CCCCC2)cc1`, the Potency result in experiment [3] and in experiment [6] was “inactive” throughout.

For `COc1cc2nc(N3CCCCC3)nc(NC3CCN(Cc4ccccc4)CC3)c2cc1OC`, in experiment [5], the Potency is 10 µM (active).

Regarding `O=C(CCCN1CCC(n2c(=S)[nH]c3ccccc32)CC1)c1ccc(F)cc1`, in experiment [3], the Potency entry was “inactive”.

Regarding `CCCCCCCCCCCCCC[n+]1ccc(C)cc1`, the Potency result in experiment [1] was “inactive”. Further, the Potency in experiment [6] is 5.62 µM (active).

In the case of `CCCCCCCC(=O)CC[C@@H]1[C@@H](C/C=C\CCCC(=O)OC(C)C)[C@@H](O)C[C@H]1O`, the Potency result in experiment [1] and in experiment [3] was “inactive” each time. Further, in experiment [4], the Potency is 25.1 µM (active).

For the compound `Cc1[nH]c(/C=C2\C(=O)Nc3ccc(F)cc32)c(C)c1C(=O)NCCN1CCCC1`, the Potency entry in experiment [3] and in experiment [6] was “inactive” each time. The activity change, negative = inhibition in experiment [4] is -9.79% [at 27.1 µM].

On to `CC1=CC(=C(c2ccc(N)cc2)c2ccc(N)cc2)C=CC1=N`, for which the Potency in experiment [2] was 7.08 µM (active); in experiment [6] it was 8.91 µM (active); in experiment [4], 5.01 µM (active).

For `CCSc1ccc2c(c1)N(CCCN1CCN(C)CC1)c1ccccc1S2`, the Potency result in experiment [3] was “inactive”.

Consider `CC(C)N1CCN(c2ccc(OC[C@@H]3CO[C@@](Cn4cncn4)(c4ccc(Cl)cc4Cl)O3)cc2)CC1`, for which the Potency result in experiment [2], in experiment [3] and in experiment [6] was “inactive” throughout.

Turning to `FC(F)(F)C(F)(F)C(F)(F)C(F)(F)C(F)(F)F`, the Potency entry in experiment [2] is “inactive”.

As to `CC(=O)Oc1cc(C)c(OC(C)=O)c2ccccc12`, the Potency entry in experiment [3] is “inactive”. The Potency in experiment [4] was 31.6 µM (active).

For `CCC1OC(=O)C(C)C(OC2CC(C)(OC)C(O)C(C)O2)C(C)C(OC2OC(C)CC(N(C)C)C2O)C(C)(O)CC(C)C2NC(COCCOC)OC(C2C)C1(C)O` (stereo not given), the Potency result in experiment [2], in experiment [3] and in experiment [6] was “inactive” in each case.

On to `CCCCCCOc1ccc(C(=N)N(CCCC)CCCC)c2ccccc12`, for which the Potency in experiment [3] was 14.1 µM (active); in experiment [5], 10 µM (active).

Turning to `C=CC(=O)Nc1cc(Nc2nccc(-c3cn(C)c4ccccc34)n2)c(OC)cc1N(C)CCN(C)C`, the Potency in experiment [2] was 31.6 µM (active); in experiment [6] it was 28.2 µM (active); in experiment [4], 3.16 µM (active) and 8.91 µM (active).

Turning to `COc1cc(N2CCC(N3CCN(C)CC3)CC2)ccc1Nc1ncc(Cl)c(Nc2ccccc2P(C)(C)=O)n1`, the Potency entry in experiment [3] and in experiment [8] was “inactive” in each case. The Potency was 4.82 µM (active) in experiment [7] and 8.91 µM (active) in experiment [4].

As to `NC(=O)c1cccc2cn(-c3ccc(C4CCCNC4)cc3)nc12` (stereo not given), the Potency in experiment [2] is 25.1 µM (active). In addition, the Potency entry in experiment [3] was “inactive”.

As for `Cc1cc(-n2c(=O)[nH]c(=O)n(C)c2=O)ccc1Oc1ccc(S(=O)(=O)C(F)(F)F)cc1`, in experiment [1], the Potency entry is “inactive”. Further, the Potency in experiment [4] was 17.8 µM (active).

Regarding `CC1(C)[C@@H](O[C@H]2O[C@H](C(=O)O)[C@@H](O)[C@H](O)[C@H]2O[C@@H]2O[C@H](C(=O)O)[C@@H](O)[C@H](O)[C@H]2O)CC[C@]2(C)[C@H]3C(=O)C=C4[C@@H]5C[C@@](C)(C(=O)O)CC[C@]5(C)CC[C@@]4(C)[C@]3(C)CC[C@@H]12`, the Potency entry in experiment [2], in experiment [3] and in experiment [6] was “inactive” in each case.
